Bioassay records from PubChem.
Rows were chosen to be rich in hits. Some 11% of all compounds tested hit in one or more screens of this group.
3T3 cytotox: kills NIH 3T3 cells; NIH 3T3 viability, CellTiter-Glo ATP luminescence, 48-72 h; Potency, µM (titrated, usually from 96.7 µM), most hits filed as inhibitors; actives 4.3% (n = 94,000); AID 1345082; also: nearly all actives have a fitted effect of over 55% in size
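Cells were seeded at 400 per well, treated with pin-transferred compound, and kept 48 or 72 hr at 37 °C before CellTiter-Glo addition and luminescence imaging of cellular ATP.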
hNpr1 antagonist: blocks ANP-stimulated signaling of human Npr1 receptor; HEK293 hNpr1 GloSensor cGMP, ANP-stimulated luminescence; Potency, µM (highest dose often 46.3 µM), actives largely listed as inhibitors; actives 1.6% (n = 76,000); AID 1347048; calls by dose curve; also: nearly all actives have a fitted effect of over 60% in size
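Compound pre-incubated 30 min at room temperature on GloSensor-loaded HEK293 cells stably carrying hNpr1 and the pGS-40F cGMP biosensor. Stimulation uses hNppA at 0.1 nM final; luminescence is taken at baseline and 20 min post-agonist.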
HEK cytotox: cytotoxic compounds in HEK 293 cells; Potency, µM (titrated, usually from 115 µM), actives largely listed as inhibitors; actives 6.6% (n = 94,000); HEK 293 viability, ATP luminescence (CellTiter-Glo), 48-72 h; AID 1345083; also: nearly all actives have a fitted effect of over 60% in size
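HEK 293 cells at 250 cells/well were exposed to compounds by pintool transfer for 48 or 72 hr at 37 degree Celsius, 5% CO2. Viability was read as ATP-coupled luminescence with CellTiter-Glo after 10 min at room temperature.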
Luciferase inh: blocks purified firefly luciferase enzyme activity | P08659 | purified P. pyralis luciferase, luminescence, biochemical | Potency, µM (doses to about 115 µM), hits mostly inhibitors | actives 2.5% (n = 76,000); also: nearly all actives have a fitted effect of over 65% in size
Target sequence (P08659 whole entry, looked up): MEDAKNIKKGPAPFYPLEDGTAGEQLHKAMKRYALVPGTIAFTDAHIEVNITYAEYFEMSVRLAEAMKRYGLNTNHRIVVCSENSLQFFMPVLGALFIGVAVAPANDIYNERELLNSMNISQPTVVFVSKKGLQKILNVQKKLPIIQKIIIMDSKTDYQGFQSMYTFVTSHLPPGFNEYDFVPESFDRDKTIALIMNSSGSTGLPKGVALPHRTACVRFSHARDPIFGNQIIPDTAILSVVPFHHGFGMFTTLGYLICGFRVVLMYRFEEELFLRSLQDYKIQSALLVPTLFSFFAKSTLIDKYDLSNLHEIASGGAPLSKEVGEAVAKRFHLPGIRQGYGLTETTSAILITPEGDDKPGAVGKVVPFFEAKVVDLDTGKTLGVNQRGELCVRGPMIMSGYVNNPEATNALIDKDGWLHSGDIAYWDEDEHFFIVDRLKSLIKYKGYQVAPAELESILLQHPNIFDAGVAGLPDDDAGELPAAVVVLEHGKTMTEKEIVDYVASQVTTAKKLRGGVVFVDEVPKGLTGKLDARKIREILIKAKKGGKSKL
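FLuc 10nM, D-luciferin 10uM, ATP 10uM, Mg acetate 10mM, Tris acetate pH 7.5, Tween/BSA; cpd qHTS; enzyme added last; CCD luminescence.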
Each line names hits and unclear results; the compound was inactive in the other large screens. Unless noted, calls follow the shape of the dose curve; as a rule, active = well fitted curve in the direction sought with a large enough effect; inconclusive = small, poorly fitted or top-dose-only effect, or another doubt; inactive = no such curve, though single readings can be large; an effect the other way counts as inactive or inconclusive.

Cc1ccc(C)c(C(=O)N2CCN(c3cc(-c4ccccc4)[nH]n3)CC2)c1	3T3 cytotox inconclusive, HEK cytotox inconclusive
CC(=O)Nc1cccc(-c2cc(-c3ccncc3)c3cncn3c2)c1	3T3 cytotox inconclusive, HEK cytotox inconclusive
CC(=O)Nc1ccc(CN2CCOC[C@H]2c2ncc(-c3ccc(Cl)cc3)[nH]2)cc1	3T3 cytotox inconclusive, HEK cytotox inconclusive
O=C(c1ccc(C(F)(F)F)cc1)N1CCC(C(=O)N2CCC(N3CCOCC3=O)CC2)CC1	HEK cytotox inconclusive (no result: hNpr1 antagonist, Luciferase inh)
CC(C)NC(=O)CCC1CCN(C(=O)c2ccccc2F)CC1	Luciferase inh 39.8µM
Cc1noc(C)c1[S+](=O)([O-])N1CCCC(C(=O)N2CCC(c3nc4ccncc4[nH]3)CC2)C1 (stereo not given)	none (no result: hNpr1 antagonist, Luciferase inh)
O=C(c1cccc(Cl)c1)N1CCN(Cc2ccccc2-c2ccccc2F)CC1	3T3 cytotox 44.7µM, HEK cytotox inconclusive (no result: hNpr1 antagonist, Luciferase inh)
CCOC(=O)c1ccc(NC(=O)N2Cc3[nH]cnc3C[C@H]2c2nc(-c3ccncc3)no2)cc1	3T3 cytotox inconclusive
O=C(Cc1ccc(Cl)cc1)Nc1cccc(-c2nnc3n2CCCC3)c1	3T3 cytotox inconclusive, HEK cytotox 50µM
Cc1oc(C(O)c2cccc(O)c2)nc1C(=O)Nc1ccc2c(c1)CNC2=O (stereo not given)	3T3 cytotox inconclusive
CCc1cn[nH]c1C1CCCN(C(=O)c2oc3cc(C)ccc3c2C)C1 (stereo not given)	3T3 cytotox 44.7µM, HEK cytotox inconclusive
COC1CCOC2(CCN(C(=O)NCCc3ccccc3)CC2)C1 (stereo not given)	Luciferase inh 28µM
CN(CCn1ccnc1)c1ccc(-c2nc(-c3cccc(Cl)c3)no2)cn1	3T3 cytotox inconclusive, hNpr1 antagonist inconclusive, HEK cytotox 35µM, Luciferase inh 3.2µM
CC1Oc2ccc(NC(=O)c3ccccc3)cc2CN(Cc2ccc(Cl)cc2)C1=O (stereo not given)	3T3 cytotox inconclusive, HEK cytotox 8.9µM
COc1ccccc1-c1nnc2ccc(C(=O)N3CCN(C(C)=O)CC3)cn12	none (no result: hNpr1 antagonist, Luciferase inh)
O=C(Nc1ccccc1Cl)c1nc2cccnc2n(Cc2ccccc2)c1=O	none (no result: hNpr1 antagonist, Luciferase inh)
COc1cccc(CC(=O)N2CCC3(CC2)OC(=O)N(Cc2csc(C)n2)C3(C)c2ccccc2)c1 (stereo not given)	3T3 cytotox 7.08µM
CCN1Cc2cc(OC)ccc2N(C(C)=O)CCC1=O	3T3 cytotox inconclusive (no result: hNpr1 antagonist, Luciferase inh)
COc1ccc(NC(=O)O[C@@H]2CC[C@]3(C)C(CC[C@@H](O)[C@H]3CC(=O)NCc3ccc4c(c3)OCO4)[C@]2(C)CO)cc1 (stereo not given in full)	3T3 cytotox 44.7µM, HEK cytotox inconclusive
FC(F)(F)c1ccccc1-c1cc(-c2cccnc2)c2cncn2c1	3T3 cytotox 45µM, HEK cytotox 63µM
COC(=O)[C@@H]1Cc2c([nH]c3ccccc23)[C@H]2C[C@@H](NCCN(C)C)C[C@@H](c3ccc(F)cc3)N21	3T3 cytotox 14µM, HEK cytotox 20µM
O=C(Nc1cccc(Cl)c1)c1cc2n(n1)CC(c1ccc3c(c1)OCO3)OC2 (stereo not given)	3T3 cytotox inconclusive, HEK cytotox inconclusive
CCN(C(=O)CN1C=C(C(=O)OC)C(C)=NS1(=O)=O)c1cccc(C)c1	none
CN(CCNC(=O)c1cc2cn(C3CC3)cc2s1)C1CCCCC1	none
O=C(NCCOc1ccccc1)c1nc2c(o1)CCN(Cc1ccc3[nH]ccc3c1)CC2	3T3 cytotox inconclusive, hNpr1 antagonist inconclusive, HEK cytotox 71µM
COc1cccc(Nc2ncc3c(n2)C(C)(C(=O)NCc2ccc4c(c2)OCO4)CC3)c1 (stereo not given)	3T3 cytotox inconclusive, hNpr1 antagonist inconclusive, HEK cytotox 31.6µM
COc1ccc(NC(=O)C[C@@H]2C[C@@H](C(C)C)[C@H](CC#N)C=C2C)cn1	3T3 cytotox 79µM, HEK cytotox 89µM
COc1ccc(-c2cnc3[nH]cc(CC(=O)N4CCCC4)c3c2)cc1	3T3 cytotox 7.94µM, hNpr1 antagonist inconclusive, HEK cytotox 70.8µM, Luciferase inh 22.4µM
O=C(NCc1cccs1)c1ccc2nccn2c1	Luciferase inh 40µM
O=C(C1CCCCN1Cc1ccc(-c2cccs2)cc1)N1CCN(Cc2ccccc2)CC1 (stereo not given)	3T3 cytotox 31.6µM, HEK cytotox inconclusive (no result: hNpr1 antagonist, Luciferase inh)
CNCCNC(=O)C1CCN(c2nc(-c3ccccc3)nc3c2CCC3)CC1	3T3 cytotox inconclusive, HEK cytotox inconclusive
CC(C)(C)c1nc(C(=O)NCc2cccnc2)n2ccncc12	none (no result: hNpr1 antagonist, Luciferase inh)
COc1ccccc1N1CCN([C@@H]2[C@H](O)[C@H](CO)O[C@@H]2CNCc2cccc(Cl)c2)CC1	none
COC(=O)CC(=O)N1CCC(C(=O)N2CCC(N3Cc4cccn4C3=O)CC2)CC1	none (no result: hNpr1 antagonist, Luciferase inh)
COc1ccc(CC(=O)NC2CCN(C(=O)c3ccc(-c4cccc(OC)c4)cc3)CC2)cc1	3T3 cytotox 35µM, HEK cytotox 45µM (no result: hNpr1 antagonist, Luciferase inh)
COc1ccc2c(c1)OC[C@@H]1CN(C)C(=O)CCN(C(=O)Cc3cccs3)[C@H]21	3T3 cytotox inconclusive (no result: hNpr1 antagonist, Luciferase inh)
Cc1ccc(-c2noc([C@@H]3Cc4nc[nH]c4CN3Cc3ccc(N(C)C)cc3)n2)cc1	3T3 cytotox 100µM, hNpr1 antagonist inconclusive, HEK cytotox 89.1µM, Luciferase inh inconclusive
CS(=O)(=O)Nc1ccc(C2(C(=O)NC3CCCCCC3)CCCCC2)cc1	HEK cytotox inconclusive
O=C(c1ccnc(-c2ccccc2-c2ccccc2)c1)N1CCCC1	3T3 cytotox 35µM, HEK cytotox inconclusive
O=C(NCC(F)(F)F)c1ccc2nnc(-c3cc(F)ccc3F)n2c1	none (no result: hNpr1 antagonist, Luciferase inh)
CC(=O)N1CCN(C(=O)C2CCCCN2Cc2ccc(-c3cccs3)cc2)CC1 (stereo not given)	none (no result: hNpr1 antagonist, Luciferase inh)
Cc1ccc(C(=O)NCCn2cccc2-c2nc(-c3ccc4c(c3)OCO4)no2)cc1C	3T3 cytotox inconclusive, HEK cytotox inconclusive, Luciferase inh 11µM
COCCCNC(=O)C1CCCN1c1nccc(Nc2ccccc2F)n1 (stereo not given)	none (no result: hNpr1 antagonist, Luciferase inh)
CCCCN1C(=O)NC(c2ccccc2OC)C2=C1COC2=O (stereo not given)	none
O=C(CN1C(=O)NC(c2ccc(Cl)cc2)C2=C1COC2=O)Nc1ccc2c(c1)OCO2 (stereo not given)	3T3 cytotox inconclusive, HEK cytotox inconclusive
CNC(=O)c1cc(C2CC2)nc2c1c(C1CCCN1C(=O)C(C)(C)C)nn2C (stereo not given)	none (no result: hNpr1 antagonist, Luciferase inh)
C=CCOc1c(OC)ccc2c1CN(C1CCCC1)C(=O)CCN2CC(O)COc1ccccc1 (stereo not given)	3T3 cytotox 40µM, HEK cytotox inconclusive (no result: hNpr1 antagonist, Luciferase inh)
COc1ccc(CCC(=O)N2CCCCCCN(C)C(=O)[C@@H]3CCC[C@@H]32)cc1	none
O=C(NCc1cccc(F)c1)C1CCN(Cc2ccccc2-c2ccccc2F)CC1	3T3 cytotox inconclusive, HEK cytotox 39.8µM (no result: hNpr1 antagonist, Luciferase inh)
CC(c1ccccc1)N1CCN(c2cccc(CN(C)S(C)(=O)=O)c2)CC1 (stereo not given)	3T3 cytotox inconclusive, HEK cytotox 45µM (no result: hNpr1 antagonist, Luciferase inh)
Cc1ccc(C)c(-n2nc(-c3c(C)nc4scc(CC(=O)NC5CCCCC5)n4c3=O)cc2C)c1	3T3 cytotox 40µM, HEK cytotox inconclusive
CN1C(=O)c2cccn2CC1C(=O)NCCCc1ccccc1 (stereo not given)	none (no result: hNpr1 antagonist, Luciferase inh)
